Test results as given in PubChem BioAssay AID1986 (Sanford-Burnham Center for Chemical Genomics, 2009).
The whole screen tested about 290,000 compounds, of which about 890 (0.31%) were called active. No stated cut-off is given here; in the data, active means inhibition mostly above about 52% (no sharp cut-off); inactive means mostly below about 76%. What follows is part of a selection rich in actives, with near analogues and random picks from the rest.

Assay: inhibitors of HIV fusion peptide binding, primary screen, biochemical, uHTS, fluorescence dequenching (AID 1986)
Conditions: cell-free peptide binding, 30 min, stronger effect = higher value
[1] = measured here: repeat confirmation average inhibition, at 18.6 µM

Fc1ccc(N2CCN(C(c3cccs3)c3nnnn3CCc3ccccc3)CC2)cc1 (configuration not stated)
inhibition (at 20 µM): -1.4% (inactive)

Cc1nc(SCc2ccccc2)[nH]c(=O)c1CC(=O)OCC(C)C
inhibition (at 20 µM): 0.8% (inactive)

COC(=O)c1cc(S(=O)(=O)NCCc2ccc(Cl)cc2)c[nH]1
inhibition (at 20 µM): 1.3% (inactive)

CCCCCc1ccc(-c2cn(Cc3ccc(C(=O)c4ccccc4)cc3)nn2)cc1
inhibition (at 20 µM): 1% (inactive)

O=c1c(Cl)c2oc3ccccc3nc-2c2ccccc12
inhibition (at 20 µM): 50.8% (active)

O=C(O)c1cccc(-c2ccc(/C=c3/sc4nc5ccccc5n4c3=O)o2)c1
inhibition (at 20 µM): 78% (active)

CCCCC[C@H](O)/C=C/[C@H]1C=CC(=O)[C@@H]1C/C=C\CCCC(=O)O
inhibition (at 20 µM): 52.4% (active)

N=C1S/C(=C\c2ccc(-c3cccc(Cl)c3)o2)C(=O)N1c1nccs1
inhibition (at 20 µM): 68.1% (inactive)
inhibition [1]: 15.5%

Oc1ccc(C=Nc2ccc(N3CCOCC3)cc2)c(O)c1
inhibition (at 20 µM): 6.1% (inactive)

Cc1cc(-c2csc(NC(=O)c3ccc(C#N)cc3)n2)c(C)n1Cc1ccccc1
inhibition (at 20 µM): 15.9% (inactive)

O=c1/c(=C/c2ccccn2)sc2nc3ccccc3n12
inhibition (at 20 µM): -0.5% (inactive)

O=C(O)CCN1C(=O)/C(=C/c2ccc(-c3nc4ccccc4s3)o2)SC1=S
inhibition (at 20 µM): 24.8% (inactive)

O=C(Nc1ccccc1)c1ccc(NCCc2ccccc2)c([N+](=O)[O-])c1
inhibition (at 20 µM): 147% (inactive)

Cc1c(C)n(Cc2ccc(F)cc2)c2ccc(C(=O)NCCN3CCOCC3)cc12
inhibition (at 20 µM): -1.7% (inactive)

Cc1ccc(C)n1-c1ccc(C(=O)O)cc1
inhibition (at 20 µM): -0.4% (inactive)

CCOc1cc2c(cc1/C=C/c1noc(C)c1[N+](=O)[O-])OC(C)C2 (configuration not stated)
inhibition (at 20 µM): 97.9% (active)
inhibition [1]: 62.4%

COc1cccc(/C=c2\sc3nc(-c4cccs4)nn3c2=O)c1OC
inhibition (at 20 µM): 2.8% (inactive)

CN(C)CCCN1C(=O)C2CCc3[nH]c4ccccc4c3C2C1=O (configuration not stated)
inhibition (at 20 µM): -1% (inactive)

CCN(CC)c1ccc(/C=C(\C#N)c2nc(-c3cccs3)c(NC(C)=O)s2)cc1
inhibition (at 20 µM): 122% (active)

COCCNC(=S)N1CCN(c2cccc(C(F)(F)F)c2)CC1
inhibition (at 20 µM): -0.5% (inactive)

O=C(CSc1nnc(SCc2ccccc2)s1)N/N=C/C=C/c1ccco1
inhibition (at 20 µM): 33.4% (inactive)

COC(=O)Nc1nnc(-c2ccccc2Cl)s1
inhibition (at 20 µM): -1.6% (inactive)

Cc1ccc(C)c(N2CCN(C(=O)CCCn3c(=S)[nH]c4cc5c(cc4c3=O)OCO5)CC2)c1
inhibition (at 20 µM): -4.3% (inactive)

Cc1cc(C)c(C)c(N=Nc2nc3ccccc3n2C)c1C
inhibition (at 20 µM): -5.2% (inactive)

O=C(O)CCNc1cc(N2CCN(C(=O)c3ccco3)CC2)c2noc3c2c1C(=O)c1ccccc1-3
inhibition (at 20 µM): 54.7% (active)

Cc1cc(C)c2nc(N3CCC(C(=O)NCCCN4CCCC4=O)CC3)sc2c1
inhibition (at 20 µM): -0.6% (inactive)

COc1cc(/C=C(\C#N)C(=O)c2c[nH]c3ccccc23)cc(OC)c1O
inhibition (at 20 µM): 62.6% (active)

COC(=O)c1ccc(C(=S)NCC2(N(C)C)CCCCC2)cc1
inhibition (at 20 µM): -0.5% (inactive)

C=CCCC(=O)N1CCC(n2nccc2NC(=O)CCCc2ccccc2)CC1
inhibition (at 20 µM): -2.2% (inactive)

Cc1ccccc1CSc1n[nH]c(NS(=O)(=O)c2ccccc2)n1
inhibition (at 20 µM): -0.6% (inactive)

O=Cc1ccc(-c2cccc(C(=O)O)c2)o1
inhibition (at 20 µM): 2.4% (inactive)

Cc1cccc(NC(=O)CN2C(=O)N/C(=C/c3ccc(-c4cccc(C(=O)O)c4C)o3)C2=O)c1
inhibition (at 20 µM): 28.4% (inactive)

CCN1CCN(c2c(/C=C3\SC(=S)N(Cc4ccco4)C3=O)c(C)c(C#N)c(=O)n2C)CC1
inhibition (at 20 µM): 89.4% (active)
inhibition [1]: 167%

COc1ccccc1/C=C/C=C1\Oc2c(ccc(O)c2CN(C)C)C1=O
inhibition (at 20 µM): 146% (inactive)

Cc1c(N=C2N=C(NC(=O)Nc3ccc(Cl)cc3)c3ccccc32)c(=O)n(-c2ccccc2)n1C
inhibition (at 20 µM): 137% (inactive)

COc1cccc(OC)c1OCCCOc1ccc([N+](=O)[O-])cc1Cl
inhibition (at 20 µM): 1.3% (inactive)

O=C(CNC(=O)c1ccccc1Br)N/N=C/c1cccnc1
inhibition (at 20 µM): 0.5% (inactive)

N#C/C(=C/c1ccc(-c2ccc(Br)cc2)o1)C(=O)NC1CCCCC1
inhibition (at 20 µM): 3.7% (inactive)

Nn1c(SCc2cccc(Br)c2)nnc1-c1cccnc1
inhibition (at 20 µM): -2% (inactive)
